Experimental data as given in PubChem BioAssay AID1159580 (chemical genetic matrix, 2015).
About 2,000 (36%) of roughly 5,500 compounds were called active. Another 18% or so got no clear call; they are omitted. Cut-off read from the data, not from the text of the source: active = normalized growth mostly below about 0.91 (no sharp cut-off); inconclusive = no clear call, values can overlap the other calls; inactive = mostly above about 0.92. The list shows a part of the results.

Assay: chemical genetic growth profiling, strain panel (AID 1159580);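 note: tested at 20 µM; growth read once vehicle control cultures reached saturation at 30 °C; 1 = growth at the plate median or of vehicle wells; lower values mean less growth of the strain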
Conditions: growth OD
[1] = S. cerevisiae deletion strains, locus YAL040C, strain CLN3, active compounds read low
[2] = S. cerevisiae deletion strains, locus YCL061C, strain MRC1 (second series), active compounds read low
[3] = S. cerevisiae deletion strains, locus YDR363W, strain ESC2, active compounds read low
[4] = S. cerevisiae deletion strains, locus YER002W, strain NOP16, active compounds read low
[5] = S. cerevisiae deletion strains, locus YGR078C, strain PAC10, active compounds read low
[6] = S. cerevisiae deletion strains, locus YJR075W, strain HOC1, active compounds read low
[7] = S. cerevisiae deletion strains, locus YMR307W, strain GAS1, active compounds read low
[8] = S. cerevisiae deletion strains, locus YNL128W, strain TEP1, active compounds read low
[9] = S. cerevisiae deletion strains, locus YNL175C, strain NOP13, active compounds read low
[10] = S. cerevisiae deletion strains, locus YNL197C, strain WHI3, active compounds read low
[11] = S. cerevisiae deletion strains, locus YNL224C, strain SQS1, active compounds read low
[12] = S. cerevisiae deletion strains, locus YNL322C, strain KRE1, active compounds read low
[13] = S. cerevisiae deletion strains, locus YOR083W, strain WHI5 (second series), active compounds read low
[14] = S. cerevisiae deletion strains, locus YPL055C, strain LGE1, active compounds read low
[15] = S. cerevisiae deletion strains, locus YPL241C, strain CIN2, active compounds read low
[16] = S. cerevisiae deletion strains, locus YAL013W, strain DEP1, active compounds read low
[17] = S. cerevisiae deletion strains, locus YDR150W, strain NUM1, active compounds read low
[18] = S. cerevisiae deletion strains, locus YBR229C, strain ROT2, active compounds read low
[19] = S. cerevisiae deletion strains, locus YDL101C, strain DUN1, active compounds read low
[20] = S. cerevisiae deletion strains, locus YKL190W, strain CNB1, active compounds read low
[21] = S. cerevisiae deletion strains, locus YLR039C, strain RIC1, active compounds read low
[22] = S. cerevisiae deletion strains, locus YLR262C, strain YPT6, active compounds read low
[23] = S. cerevisiae deletion strains, locus YNL153C, strain GIM3, active compounds read low
[24] = S. cerevisiae deletion strains, locus YMR263W, strain SAP30, active compounds read low

Measured: normalized growth

S=C(S)OC1CC2CC1C1CCCC21 (stereo unspecified)
inactive: [1] 1 | [2] 1.01 | [3] 1.02 | [4] 1.01 | [5] 1 | [6] 1 | [7] 1.01 | [8] 1.01 | [9] 1.02 | [10] 1.03 | [11] 1.06 | [12] 1.01 | [13] 1 | [14] 0.943 | [15] 1.01

C[C@]12CCC3C(CC[C@H]4C[C@H](O)CC[C@]34C)C1CC[C@@H]2C(=O)CO (stereo partly specified)
inactive: [16] 1.02 | [1] 1.08 | [2] 1.01 | [17] 1.03 | [3] 1.02 | [4] 1.02 | [6] 1.06 | [7] 0.939 | [8] 1.02 | [9] 1.04 | [10] 1.02 | [11] 0.995 | [13] 1.01 | [14] 1.03 | [15] 1.03

C[C@]12CCC3C(CC[C@H]4C[C@H](O)CC[C@]34C)C1CC[C@@H]2O (stereo partly specified)
active: S. cerevisiae deletion strains, locus YBR021W, strain FUR4, active compounds read low 0.803 | S. cerevisiae deletion strains, locus YDR162C, strain NBP2, active compounds read low 0.628 | S. cerevisiae deletion strains, locus YDR502C, strain sam2, active compounds read low 0.899 | S. cerevisiae deletion strains, locus YGL078C, strain dbp3, active compounds read low 0.844 | S. cerevisiae deletion strains, locus YGL248W, strain PDE1, active compounds read low 0.882 | S. cerevisiae deletion strains, locus YGR135W, strain pre9, active compounds read low 0.858 | S. cerevisiae deletion strains, locus YGR252W, strain gcn5, active compounds read low 0.756 | S. cerevisiae deletion strains, locus YJL095W, strain BCK1, active compounds read low 0.721 | S. cerevisiae deletion strains, locus YKL009W, strain mrt4, active compounds read low 0.813 | S. cerevisiae deletion strains, locus YKR001C, strain vps1, active compounds read low 0.83 | [21] 0.538 | [22] 0.421 | S. cerevisiae deletion strains, locus YLR330W, strain CHS5, active compounds read low 0.891 | S. cerevisiae deletion strains, locus YNL298W, strain CLA4, active compounds read low 0.893 | S. cerevisiae deletion strains, locus YNL307C, strain MCK1, active compounds read low 0.885 | S. cerevisiae deletion strains, locus YNR052C, strain pop2, active compounds read low 0.884 | S. cerevisiae deletion strains, locus YOR184W, strain ser1, active compounds read low 0.82 | S. cerevisiae deletion strains, locus YPR163C, strain tif3, active compounds read low 0.844
inactive: [18] 1.01 | S. cerevisiae deletion strains, locus YCL029C, strain bik1, active compounds read low 0.948 | S. cerevisiae deletion strains, locus YDL035C, strain GPR1, active compounds read low 0.883 | S. cerevisiae deletion strains, locus YDL074C, strain BRE1, active compounds read low 0.929 | [19] 0.938 | S. cerevisiae deletion strains, locus YDL185W, strain tfp1, active compounds read low 0.978 | S. cerevisiae deletion strains, locus YDL192W, strain arf1, active compounds read low 0.965 | S. cerevisiae deletion strains, locus YDR101C, strain arx1, active compounds read low 0.991 | S. cerevisiae deletion strains, locus YDR318W, strain mcm21, active compounds read low 0.948 | S. cerevisiae deletion strains, locus YDR388W, active compounds read low 0.994 | S. cerevisiae deletion strains, locus YER110C, active compounds read low 1.01 | S. cerevisiae deletion strains, locus YER155C, strain BEM2, active compounds read low 1.01 | S. cerevisiae deletion strains, locus YER167W, strain BCK2, active compounds read low 1.02 | S. cerevisiae deletion strains, locus YGL086W, strain mad1, active compounds read low 0.951 | [5] 0.908 | S. cerevisiae deletion strains, locus YHR079C, strain IRE1 (second series), active compounds read low 1.01 | S. cerevisiae deletion strains, locus YHR094C, strain hxt1, active compounds read low 1 | S. cerevisiae deletion strains, locus YHR129C, strain ARP1, active compounds read low 0.968 | S. cerevisiae deletion strains, locus YHR200W, strain rpn10, active compounds read low 0.987 | S. cerevisiae deletion strains, locus YIL066C, strain RNR3, active compounds read low 1 | S. cerevisiae deletion strains, locus YIL073C, strain SPO22, active compounds read low 0.875 | S. cerevisiae deletion strains, locus YIL125W, strain kgd1, active compounds read low 0.993 | S. cerevisiae deletion strains, locus YIR030C, strain dcg1, active compounds read low 0.991 | S. cerevisiae deletion strains, locus YJL134W, strain LCB3, active compounds read low 1.01 | S. cerevisiae deletion strains, locus YJL168C, strain set2, active compounds read low 1 | S. cerevisiae deletion strains, locus YJL187C, strain SWE1 (second series), active compounds read low 0.882 | [6] 0.981 | S. cerevisiae deletion strains, locus YKL068W, active compounds read low 0.988 | S. cerevisiae deletion strains, locus YKL085W, strain MDH1 (second series), active compounds read low 1.01 | S. cerevisiae deletion strains, locus YKL085W, strain MDH1, active compounds read low 1.01 | [20] 1.02 | S. cerevisiae deletion strains, locus YLR058C, strain SHM2, active compounds read low 0.944 | S. cerevisiae deletion strains, locus YLR102C, strain apc9, active compounds read low 1 | S. cerevisiae deletion strains, locus YLR268W, strain sec22, active compounds read low 0.974 | S. cerevisiae deletion strains, locus YLR342W, strain FKS1 (second series), active compounds read low 0.814 | S. cerevisiae deletion strains, locus YLR371W, strain rom2, active compounds read low 1.05 | S. cerevisiae deletion strains, locus YLR418C, strain cdc73, active compounds read low 0.894 | S. cerevisiae deletion strains, locus YML016C, strain PPZ1, active compounds read low 0.989 | S. cerevisiae deletion strains, locus YML032C, strain rad52, active compounds read low 0.924 | S. cerevisiae deletion strains, locus YML124C, strain tub3, active compounds read low 1.01 | S. cerevisiae deletion strains, locus YMR078C, strain ctf18, active compounds read low 0.988 | S. cerevisiae deletion strains, locus YMR223W, strain ubp8, active compounds read low 0.936 | [7] 0.798 | S. cerevisiae deletion strains, locus YNL067W, strain RPL9B, active compounds read low 0.876 | S. cerevisiae deletion strains, locus YNL233W, strain BNI4, active compounds read low 0.904 | S. cerevisiae deletion strains, locus YNL250W, strain rad50, active compounds read low 0.912 | S. cerevisiae deletion strains, locus YNL271C, strain bni1, active compounds read low 0.942 | S. cerevisiae deletion strains, locus YOL006C, strain TOP1, active compounds read low 0.926 | S. cerevisiae deletion strains, locus YOL012C, strain htz1 1.56 | S. cerevisiae deletion strains, locus YOL147C, strain pex11, active compounds read low 1.01 | S. cerevisiae deletion strains, locus YOR061W, strain CKA2, active compounds read low 0.985 | S. cerevisiae deletion strains, locus YOR069W, strain VPS5, active compounds read low 0.957 | S. cerevisiae deletion strains, locus YOR136W, strain idh2, active compounds read low 0.984 | S. cerevisiae deletion strains, locus YOR144C, strain elg1, active compounds read low 0.994 | S. cerevisiae deletion strains, locus YOR316C, strain cot1, active compounds read low 0.992 | S. cerevisiae deletion strains, locus YPR119W, strain clb2, active compounds read low 0.992 | S. cerevisiae deletion strains, locus YPR141C, strain kar3, active compounds read low 1.02 | S. cerevisiae deletion strains, locus YPR167C, strain met16, active compounds read low 0.956 | S. cerevisiae deletion strains, strain wtn01, active compounds read low 0.961

CC(=O)[C@H]1CCC2C3CC[C@H]4C[C@H](O)CC[C@]4(C)C3CC[C@@]21C (stereo partly specified)
inactive: [16] 1.01 | [1] 0.979 | [2] 1 | [3] 1.04 | [4] 1 | [5] 1.01 | [7] 0.935 | [8] 1.01 | [23] 0.944 | [9] 0.993 | [10] 1.01 | [11] 1 | [13] 1 | [14] 0.98

CC12CCC3C(CC[C@H]4CC5(CCC34C)OCCO5)C1CCC2O (stereo partly specified)
inactive: [16] 0.988 | [18] 1.01 | [19] 0.976 | [17] 0.912 | S. cerevisiae deletion strains, locus YEL061C, strain CIN8, active compounds read low 0.999 | [5] 0.968 | S. cerevisiae deletion strains, locus YHR030C, strain SLT2, active compounds read low 0.969 | S. cerevisiae deletion strains, locus YHR087W, strain rtc3, active compounds read low 1.02 | [6] 1 | [20] 1.03 | S. cerevisiae deletion strains, locus YLR058C, strain SHM2 (second series), active compounds read low 1.04 | S. cerevisiae deletion strains, locus YLR085C, strain ARP6, active compounds read low 1.03 | S. cerevisiae deletion strains, locus YML094W, strain GIM5, active compounds read low 0.98 | S. cerevisiae deletion strains, locus YMR219W, strain ESC1, active compounds read low 1 | [24] 0.992 | [7] 1.05 | S. cerevisiae deletion strains, locus YNL298W, strain CLA4 (second series), active compounds read low 0.945 | S. cerevisiae deletion strains, locus YNR030W, strain Alg12, active compounds read low 0.963 | [14] 0.98 | [15] 0.962 | S. cerevisiae deletion strains, locus YPR135W, strain CTF4, active compounds read low 0.832 | S. cerevisiae strains, strain wild type, active compounds read low 1.02
active: S. cerevisiae deletion strains, locus YCL061C, strain MRC1, active compounds read low 0.87 | S. cerevisiae deletion strains, locus YJL187C, strain SWE1, active compounds read low 0.92 | S. cerevisiae deletion strains, locus YJR043C, strain POL32, active compounds read low 0.877 | [21] 0.74 | [22] 0.625 | [23] 0.905 | [12] 1.08 [resistant]

C[C@]12CC[C@H]3[C@@H](CCC4C[C@H](O)CC[C@@]43C)[C@@H]1CC[C@@H]2O (stereo partly specified)
inactive: [16] 0.946 | [1] 1.02 | [2] 1 | [3] 0.987 | [4] 1 | [6] 1.06 | [24] 1.03 | [7] 0.977 | [8] 1.03 | [9] 1.02 | [10] 0.964 | [11] 1.01 | [12] 1.02 | [13] 0.966 | [14] 1.03 | [15] 1.03
